This is a sample that favours compounds with a hit; in the whole collection about 1.3% have one here.
WRN inhibitor = qHTS for Inhibitors of WRN Helicase; WRN helicase unwinding, fluorescent forked duplex, kinetic; Potency, µM (series often up to 114 µM), inactives show at the top dose activity change, negative = inhibition, actives largely listed as inhibitors; actives 0.46% (n = 360,000); AID 651768, 2012; also: potency is read from the fitted curve at half-maximal effect; % is scaled to controls: 0 for no effect and ±100 for the full control effect; nearly all actives have a fitted effect of over 55% in size
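WRN at 20 nM final preincubated with compound 15 min at room temperature; reaction started with 100 nM fluorophore/quencher forked duplex oligonucleotide and 2 mM ATP final. Unwinding followed kinetically by red fluorescence (ex 525, em 598 nm).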
Pin1 inh = qHTS Assay to Find Inhibitors of Pin1; Pin1 FP peptide displacement, HiFluor488, 10 min; Peptidyl-prolyl cis-trans isomerase NIMA-interacting 1 (Homo sapiens), Q13526; AID 504891, 2011; actives 0.009% (n = 390,000); Potency, µM (top dose mostly 115 µM), for inactives: top-dose activity, negative = inhibition, most hits filed as inhibitors; active = well fitted inhibition curve with a large enough effect in the polarisation, with a control signal flat, not every such curve was filed as active; inconclusive = small, poorly fitted or top-dose-only effect, or effect the other way, or a change in a side signal; inactive = no such curve, though single readings can be large or run the other way; the % refers to the polarisation; also: potency is read from the fitted curve at half-maximal effect; % is scaled to controls: 0 for no effect and ±100 for the full control effect
FEN1 inh = qHTS Assay for the Inhibitors of Human Flap endonuclease 1 (FEN1); Recombinant FEN1 flap cleavage, fluorescence, 15 min; actives 0.35% (n = 390,000); AID 588795, 2011; P39748; Potency, µM (series often up to 114 µM), for the others: top-dose activity change, negative = inhibition, most hits filed as inhibitors; also: potency is read from the fitted curve at half-maximal effect; % is scaled to controls: 0 for no effect and ±100 for the full control effect; nearly all actives have a fitted effect of over 65% in size
Target sequence (P39748 whole entry, looked up): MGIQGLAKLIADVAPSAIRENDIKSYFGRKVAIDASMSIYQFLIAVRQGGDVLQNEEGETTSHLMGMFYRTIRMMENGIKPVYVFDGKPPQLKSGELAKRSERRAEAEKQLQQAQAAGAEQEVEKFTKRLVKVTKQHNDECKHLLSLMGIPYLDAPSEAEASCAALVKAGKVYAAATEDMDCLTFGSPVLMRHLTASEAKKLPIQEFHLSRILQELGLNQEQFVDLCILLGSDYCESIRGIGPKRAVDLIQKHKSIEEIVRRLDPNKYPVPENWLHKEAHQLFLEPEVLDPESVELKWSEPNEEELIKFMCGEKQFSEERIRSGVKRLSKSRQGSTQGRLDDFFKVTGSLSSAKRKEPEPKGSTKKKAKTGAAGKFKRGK
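Enzyme 10 nM, 15 min RT preincubation with compound; start with substrate 50 nM final; reads at 0 and 15 min; qHTS titration, four-parameter Hill fit.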
PI5P4Ka inh = qHTS for Inhibitors of phosphatidylinositol 5-phosphate 4-kinase (PI5P4K); actives 1.2% (n = 330,000); PI5P4Kalpha enzyme, ADP-Glo luminescence, 60 min; active compounds read low; Phosphatidylinositol 5-phosphate 4-kinase type-2 alpha (Homo sapiens), P48426; max response, %; active = max response of -50% or lower; inconclusive = between -30% and -50%; inactive = -30% or higher; also: value at the top dose of about 77 µM; % is scaled to controls: 0 for no effect and ±100 for the full control effect
Target sequence (P48426 whole entry, looked up): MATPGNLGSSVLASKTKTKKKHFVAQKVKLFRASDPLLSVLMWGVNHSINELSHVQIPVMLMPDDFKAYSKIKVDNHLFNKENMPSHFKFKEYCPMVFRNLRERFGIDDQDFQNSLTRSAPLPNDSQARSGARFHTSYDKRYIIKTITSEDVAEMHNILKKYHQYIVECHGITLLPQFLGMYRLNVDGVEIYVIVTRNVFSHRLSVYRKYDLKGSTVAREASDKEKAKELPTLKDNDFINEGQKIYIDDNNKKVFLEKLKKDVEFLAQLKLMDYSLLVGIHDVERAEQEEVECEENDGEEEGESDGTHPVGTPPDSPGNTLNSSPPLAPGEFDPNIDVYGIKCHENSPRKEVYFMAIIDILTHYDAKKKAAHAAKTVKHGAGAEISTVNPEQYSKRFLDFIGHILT
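Controls without substrate or without enzyme flank wells where PI5P4Kalpha converts substrate using 5 microM ATP (final). Incubation lasts 60 minutes at room temperature; ADP formed is read by ADP-Glo luminescence.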
PGK inhibitor = qHTS Assay to Find Inhibitors of Phosphoglycerate Kinase; PGK/GAPDH coupled, Kinase-Glo luminescence, 60 min; actives 0.043% (n = 380,000); Potency, µM (doses to about 57.5 µM), for the others: at the top dose activity change, negative = inhibition, most hits filed as inhibitors; Phosphoglycerate kinase, glycosomal (Trypanosoma brucei brucei), P07378; AID 602233, 2012; also: potency is read from the fitted curve at half-maximal effect; % is scaled to controls: 0 for no effect and ±100 for the full control effect; nearly all actives have a fitted effect of over 60% in size
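Luminescent ATP detection (Kinase-Glo Plus) follows a 60-minute room-temperature incubation, with wells lacking PGK as controls. Buffer: 100 mM TEA (pH 7.6), 5 mM MgCl2, 0.01% Tween-20. Coupling enzyme GAPDH (100 nM final) supplies unstable 1,3-BPG in-well.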
Glioma ERSR ind = qHTS for Inducers of the Endoplasmic Reticulum Stress Response (ERSR) in Human Glioma: qHTS. U87-MG GRP78 promoter luciferase reporter, 16 h. Potency, µM, for the others: at the top dose activation, usual class: activators. actives 0.02% (n = 420,000). AID 602332, 2012; also: potency is read from the fitted curve at half-maximal effect; series mostly up to about 76 µM; % of control where 0% means no effect; nearly all actives have a fitted effect of over 35% in size
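Stably transfected U87-MG human glioma cells carrying a GRP78-based luminescent sensor were seeded at 1000 cells/well, pin-dosed with compounds and incubated 16 h. Luciferase reagent was then added, and end-point luminescence was read after 10 min at room temperature.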
* marks the source's active call; other numbers are inactive results; i = inactive; ? = inconclusive; . = no result given; ! = not active in a repeat; [ ] = another dose, or the depositor's remark. Unless noted, calls follow the shape of the dose curve; as a rule, active = well fitted curve in the direction sought with a large enough effect; inconclusive = small, poorly fitted or top-dose-only effect, or another doubt; inactive = no such curve, though single readings can be large; an effect the other way counts as inactive or inconclusive.

SMILES	WRN inhibitor	Pin1 inh	FEN1 inh	PI5P4Ka inh	PGK inhibitor	Glioma ERSR ind
CCCCn1c(=O)[nH]c2nc3cc(N)ccc3nc2c1=O	50.1µM*	.	?	-65.9*	7.2%	-1.5%
COc1ccc(C2Nc3ccccc3C(=O)N2CCCN(C)C)cc1COc1ccc(NC(C)=O)cc1 (stereo not given)	.	1.6%	.	.	.	.
COc1ccc(-n2c(O)c(/C=N/NS(=O)(=O)c3cccc([N+](=O)[O-])c3)c3ccccc3c2=O)cc1OC	14.1µM*	?	-8.6%	-10.1	-3.6%	2.5%
OC1(c2cccnc2)CCN(Cc2ccc3c(c2)CN(Cc2ccsc2)CCO3)CC1	.	.	.	.	.	-2.6%
Nc1ccc(N)c(C(=O)O)c1	31.6µM*	?	?	-90.8*	?	-2.6%
Cc1ccc(C(=O)O)cc1N=Cc1cc(Br)cc(Br)c1O	?	38.0%	-3.0%	-55.8*	-14.1%	-3.8%
COC(=O)CC1=NN(c2ccccc2)C(=O)/C1=C\c1ccc(OC)cc1	50.1µM*	-0.8%	-13.2%	-4.6	-5.0%	-4.7%
O=C(/N=C1\NC(=O)C(F)(C(F)(F)F)S1)NC1CCCCC1 (stereo not given)	50.1µM*	-3.3%	0.8%	-61.1*	-7.6%	4.4%
COc1ccc(OC)c(CCNC(=O)CSc2ccsc2[N+](=O)[O-])c1	-22.4%[57.1 µM]	?	8.5%	-55.3*	-5.8%	3.1%
CC(=O)c1ccc(C(=O)N2CCc3c(cnc(C)c3CNC(=O)c3ccc4c(c3)OCO4)C2)s1	.	.	.	.	.	-5.0%
O=C(CN1C(=O)CSC1=O)Nc1ccc2c(c1)OCCO2	-1.0%	-1.2%	-6.9%	-55.4*	6.1%	-1.5%
CCOC(=O)c1ccc(NC(=O)CCC(=O)NCc2ccco2)cc1	13.3%	0.3%	-1.3%	-8.3	-9.3%	1.9%
Cc1ccc(C(=O)N/C(=C\c2ccc(-c3ccc([N+](=O)[O-])cc3)o2)C(=O)NC2CCS(=O)(=O)C2)cc1 (stereo not given)	0.3%	?	-2.1%	7.0	0.2%	-1.6%
COc1ccccc1C1CN(Cc2cccc3c2OCO3)Cc2ccccc2O1 (stereo not given)	.	.	.	.	.	-4.1%
COC(C[C@@H]1O[C@@H]1[C@@H](O)[C@@H](C)OCc1ccccc1)OC	-2.9%	-0.8%	5.8%	-6.2	-1.8%	-0.8%
CC(C)=CCC/C(C)=C\CC/C(C)=C\CC/C(C)=C\CC1=C(C)C(=O)c2ccccc2C1=O	.	.	.	.	.	-4.4%
C#CCOCCOCCOCCNc1nc(N2CCN(C(=O)CCCCCCCCCCNC(=O)[C@@H](CCSC)n3cc(CCO)nn3)CC2)nc(N2CCN(C(=O)CCCCCCCCCCNC(=O)[C@H](CCCN=C(N)N)n3cc(C[C@@H](C)CC)nn3)CC2)n1	50.1µM*	243.6%	20µM*	-79.4*	-1.9%	-11.7%
CCOC(=O)C1CCN(Cc2cc(Cl)c3ccccc3c2O)CC1	-5.0%	2.7%	0.9%	2.9	-8.4%	28.2µM*
O=C1CC[C@@H](C(=O)NCC2Cc3cc(Cl)cc(-c4ccc5[nH]ccc5c4)c3O2)N1 (stereo not given in full)	.	.	.	.	.	-2.1%
O=C1NC(=S)CN1c1ccccc1	17.9%	?	-31.0%	-59.0*	-0.5%	-0.9%
CC(C)CNC(=O)COC(=O)c1c2c(nc3ccccc13)/C(=C\c1cccs1)CC2	-19.2%	?	-7.2%	-27.6	-9.5%	3.5%
O=C(NCCc1ccncc1)c1cnn(-c2ncc3c(n2)-c2ccccc2CCC3)c1C1CC1	.	.	.	.	.	-4.6%
Cc1nc2cc(-c3ccsc3-n3c(C)ccc3C)[nH]n2c(=O)c1Cl	?	?	?	?	-9.2%	-4.1%
COC(C[C@@H]1O[C@@H]1[C@H](O)[C@H](C)OCc1ccccc1)OC	-8.1%	12.2%	3.6%	-85.6*	i	-1.9%
N#C/C(=C\c1ccc(-c2ccc(F)cc2)o1)C(=O)Nc1nc(-c2cccs2)cs1	-13.0%	?	-4.6%	?	i	-0.6%
SMILES	WRN inhibitor	Pin1 inh	FEN1 inh	PI5P4Ka inh	PGK inhibitor	Glioma ERSR ind
COc1ccccc1CNc1nc(-c2cc(C)n(C)c2C)cs1	-10.0%	?	-3.9%	-72.2*	-5.5%	-6.9%
C#CCOCCOCCOCCNc1nc(N2CCN(C(=O)C(Cc3cc4ccccc4[nH]3)n3cc(C(N)C(C)CC)nn3)CC2)nc(N2CCN(C(=O)C(Cc3cc4ccccc4[nH]3)n3cc(C(N)C(C)CC)nn3)CC2)n1 (stereo not given)	-29.8%	38.7%	?	-51.7*	i	-3.1%
Cc1ccc(NS(=O)(=O)c2ccc(N3CCCC3=O)cc2)cc1C	.	1.9%	.	.	.	.
O=C1NN=C(CSc2n[nH]c(=S)s2)CS1	12.8%	6.1%	-2.9%	-55.4*	-12.0%	-5.6%
COc1ccccc1C1CN(CC(=O)N2CCC(N3CCOCC3)CC2)Cc2ccccc2O1 (stereo not given)	.	.	.	.	.	-3.3%
Cc1nc(S/C(=C/c2ccc(-c3ccc(Cl)cc3)o2)C(=O)O)n[nH]1	-17.9%	?	-2.8%	3.6	?	8.5%
COc1ccc(CN2CCOc3ccc(CN4CCC(O)CC4)cc3C2)c(OC)c1OC	.	.	.	.	.	0.0%
Oc1c(Br)cc(Br)c(/C=N/n2c(-c3ccccc3)n[nH]c2=S)c1Br	?	?	?	-86.2*	-21.6%	5.5%
CCN1CCN(Cc2ccc(NC(=O)c3ccc(C)c(NC(=O)N4CCNC4=O)c3)cc2C(F)(F)F)CC1	-0.2%	0.6%	3.0%	-4.3	25.1µM*!	-2.4%
Cc1cc2nc3c(=O)n(CCc4ccccc4)c(=O)[nH]c3nc2cc1N	-6.9%	.	-6.7%	-85.7*	-10.2%	-2.2%
N#Cc1nc(Nc2ccc(Br)cc2)nc(NC2CCCC2)n1	.	17.1%	.	.	.	.
CC(/C=N/n1c(-c2n[nH]c3c2CCC3)n[nH]c1=S)=C\c1ccco1	-5.7%[11.6 µM]	?	-13.5%	-59.5*	-8.2%	-4.4%
CC(C)CN1C(=O)c2ccc(C(=O)Nc3ccccc3C(=O)O)cc2C1=O	-1.7%	-4.1%	-7.5%	-63.7*	i	-1.4%
COc1ccc2c(c1)-c1nc(-n3ncc(C(=O)NCc4cccc(C)n4)c3C3CC3)ncc1CC2	.	.	.	.	.	-4.6%
C=CCNc1nnc(-c2cccc3ccccc23)o1	.	2.7%	.	.	.	.
CC(C)(C)NC(=O)C(c1ccc(C(F)(F)F)cc1)n1c(=O)c(-c2ccco2)nc2ccccc21 (stereo not given)	-9.0%	.	.	-64.2*	.	.
CCc1n[nH]c(=S)n1/N=C/c1cccc2ccccc12	-14.7%	3.5%	5.6%	1.4	2.8%	-0.9%
O=C(Nn1c(-c2ccncc2)nc2ccccc2c1=O)c1ccc(Br)cc1	-22.8%	-1.9%	2.9%	-0.5	-3.9%	-0.7%

Assay outcomes from PubChem.
